In one test the target is Albumin (Bos taurus) (UniProt P02769). Description: compounds binding labelled BSA control protein – biochemical, small-molecule microarray, Alexa647 label, 635/667 nm fluorescence, artefact control for SMM control protein annotation, profiling panel (AID 1118).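 Also: score merges 667 nm emission intensity and signal-to-noise per printed compound spot.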 Particulars: BSA-A647 binding, fluorescence 635 nm, higher = more signal.
Test [1] in a line: probe aXIP binding to arrayed compounds – biochemical, NeuroSMM set, 635/667 nm fluorescence, primary screen (AID 1119).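 Also: probe is the protein aXip251-270 applied at 1 µg/mL to compound-printed slides; binding of probe to printed compounds measured as 667 nm fluorescence plus signal to noise.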 Particulars: small-molecule microarray, higher = more signal, called active from +8 up or from −8 down.
Test [2] in a line: probe aNOTCH3 binding on compound microarray – biochemical, small-molecule microarray, 635/667 nm fluorescence, primary screen (AID 1120).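 Also: probe is a biotin-tagged antibody raised against NOTCH3 rather than NOTCH3 protein; score merges spot fluorescence near 667 nm with spot signal to noise.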 To be noted: higher = more signal.
Test [3] can be described thus: probe aNOTCH2 binding on compound microarray – biochemical, small-molecule microarray, 635/667 nm fluorescence, primary screen (AID 1121).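 Also: score merges feature fluorescence read at 667 nm with its signal to noise.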 Particulars: higher = more signal.
For test [4], the target named is Carbonic anhydrase 2 (Homo sapiens) (UniProt P00918). Description: compounds binding carbonic anhydrase 2 – biochemical, small-molecule microarray, Alexa647-labelled CAII, profiling panel (AID 1122). To be noted: CAII-A647 binding fluorescence, higher = more signal.
The nature of test [5]: COS7 lysate on small-molecule microarray, probe aHis, 635 nm (AID 1123).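 Also: z-score combines 667nm fluorescence intensity with signal-to-noise per printed compound spot.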 To be noted: COS7 cell lysate, fluorescence, higher = more signal.
Test [6] can be described thus: probe aLAP1 signal on lysate-treated microarray – cell lysate, small-molecule microarray, COS7 lysate, primary screen (AID 1124).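 Also: lysate comes from COS7 cells expressing LAP1 and is applied at 0.3 µg/mL; score merges spot fluorescence near 667 nm with signal-to-noise over triplicate slides.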 To be noted: probe aLAP1, fluorescence, higher = more signal.
Another test has as its system Sam68 (KHDRBS1). The test is described as follows: compounds binding KHDRBS1 protein – biochemical, small-molecule microarray, 635 nm fluorescence, primary screen (AID 1125).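 Also: score merges 667 nm channel intensity with signal to noise over triplicate slides.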 Particulars: higher = more signal.
The test system of test [7] is Chordin-like protein 2 (CHRDL2). Description: compounds binding chordin-like 2 – biochemical, small-molecule microarray, 635 nm fluorescence, primary screen (AID 1126).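 Also: printed compound slides probed with Chrdl2 protein at 4 µg/mL for 1 h at 4 C; score merges 667 nm emission intensity with signal to noise over three replicate slides.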 Particulars: fluorescence 635 nm, higher = more signal.
Test [8] deals with Concanavalin-A (Canavalia ensiformis) (UniProt P02866). The test is described as follows: compounds binding concanavalin A lectin – biochemical, small-molecule microarray, Alexa647 label, 635 nm, artefact control for SMM control protein annotation, primary screen (AID 1127).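 Also: z combines 667 nm emission intensity with signal-to-noise across three replicate slides.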 Particulars: ConA-A647 binding fluorescence, higher = more signal.
Sequence of Concanavalin-A (Canavalia ensiformis) (P02866 whole entry, looked up): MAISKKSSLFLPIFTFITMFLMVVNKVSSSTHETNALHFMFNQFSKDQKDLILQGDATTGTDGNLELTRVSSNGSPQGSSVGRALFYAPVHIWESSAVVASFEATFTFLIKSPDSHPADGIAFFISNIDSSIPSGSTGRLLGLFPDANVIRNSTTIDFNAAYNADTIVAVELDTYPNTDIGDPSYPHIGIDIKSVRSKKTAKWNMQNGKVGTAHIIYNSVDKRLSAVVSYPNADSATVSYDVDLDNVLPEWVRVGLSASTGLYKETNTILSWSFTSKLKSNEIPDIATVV
Test [9] in a line: compounds binding Alexa647 anti-His antibody – biochemical, small-molecule microarray, 635 nm fluorescence, artefact control for SMM control protein annotation, primary screen (AID 1128).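 Also: score merges feature fluorescence with signal-to-noise for each printed compound spot.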 To be noted: higher = more signal.
Test [10] relates to Human papillomavirus type 1a E7 protein (residues 1-88). The test is described as follows: HPV1a E7 small-molecule binders, primary screen, biochemical, small-molecule microarray, residues 1-88, 635 nm (AID 1129). To be noted: small-molecule microarray binding, fluorescence 635 nm; higher = more signal.
The target of test [11] is Focal adhesion kinase 1 (Homo sapiens) (UniProt Q05397). The test is described as follows: PTK2 protein binding on printed compound slides – biochemical, small-molecule microarray, 635/667 nm fluorescence, BSA, DTT, primary screen (AID 1130).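 Also: composite of spot emission at 667 nm and signal to noise over triplicate slides.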 To be noted: 635 nm fluorescence, higher = more signal.
Sequence of Focal adhesion kinase 1 (Homo sapiens) (Q05397 whole entry, looked up): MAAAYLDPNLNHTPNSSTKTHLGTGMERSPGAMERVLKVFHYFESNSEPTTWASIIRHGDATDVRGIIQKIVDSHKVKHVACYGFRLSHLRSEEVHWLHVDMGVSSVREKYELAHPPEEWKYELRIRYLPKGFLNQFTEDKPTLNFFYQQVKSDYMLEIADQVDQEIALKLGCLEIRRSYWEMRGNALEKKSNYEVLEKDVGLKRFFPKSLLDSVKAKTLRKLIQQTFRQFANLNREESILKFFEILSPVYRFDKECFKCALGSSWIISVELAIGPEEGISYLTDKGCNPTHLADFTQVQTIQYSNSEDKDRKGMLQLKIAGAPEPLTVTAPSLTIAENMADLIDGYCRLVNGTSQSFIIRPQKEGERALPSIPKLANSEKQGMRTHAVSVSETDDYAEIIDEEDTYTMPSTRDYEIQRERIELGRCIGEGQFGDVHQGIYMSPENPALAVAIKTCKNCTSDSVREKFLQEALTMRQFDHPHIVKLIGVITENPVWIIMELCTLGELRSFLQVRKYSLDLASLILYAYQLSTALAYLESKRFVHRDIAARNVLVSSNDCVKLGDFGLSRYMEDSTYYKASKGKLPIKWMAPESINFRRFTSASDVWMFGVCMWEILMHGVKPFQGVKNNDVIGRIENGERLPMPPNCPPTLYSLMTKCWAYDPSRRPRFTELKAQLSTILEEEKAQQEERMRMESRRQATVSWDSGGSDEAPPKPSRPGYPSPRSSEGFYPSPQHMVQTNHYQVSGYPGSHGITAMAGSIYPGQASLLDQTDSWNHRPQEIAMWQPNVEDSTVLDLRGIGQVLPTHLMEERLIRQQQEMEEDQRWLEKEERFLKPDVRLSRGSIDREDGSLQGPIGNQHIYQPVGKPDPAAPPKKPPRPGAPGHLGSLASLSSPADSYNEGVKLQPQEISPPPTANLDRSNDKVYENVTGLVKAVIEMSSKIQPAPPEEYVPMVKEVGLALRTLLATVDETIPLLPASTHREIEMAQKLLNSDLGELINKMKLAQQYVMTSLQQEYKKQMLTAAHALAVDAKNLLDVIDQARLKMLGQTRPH
Test [12] concerns Fibrinogen (Alexa647-labelled). Description: Alexa647-fibrinogen binding to printed small molecules – biochemical, small-molecule microarray, 635/667 nm fluorescence, artefact control for SMM control-protein annotation, profiling panel (AID 1131).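 Also: z-score merges 667 nm fluorescence with per-spot signal-to-noise over triplicate slides.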 To be noted: fibrinogen-A647 binding fluorescence, higher = more signal.
Test [13] has as its target Follistatin (Homo sapiens) (UniProt P19883). The test is described as follows: FST protein binding to printed compounds – biochemical, small-molecule microarray, 635/667 nm fluorescence, primary screen (AID 1132). Particulars: 635 nm fluorescence, higher = more signal.
The target of test [14] is Fibroblast growth factor 2 (Homo sapiens) (UniProt P09038). Description: basic fibroblast growth factor binding to printed compounds – biochemical, small-molecule microarray, 635/667 nm fluorescence, primary screen (AID 1133). Particulars: FGF2, fluorescence 635/667, higher = more signal.
Sequence of Fibroblast growth factor 2 (Homo sapiens) (P09038 whole entry, looked up): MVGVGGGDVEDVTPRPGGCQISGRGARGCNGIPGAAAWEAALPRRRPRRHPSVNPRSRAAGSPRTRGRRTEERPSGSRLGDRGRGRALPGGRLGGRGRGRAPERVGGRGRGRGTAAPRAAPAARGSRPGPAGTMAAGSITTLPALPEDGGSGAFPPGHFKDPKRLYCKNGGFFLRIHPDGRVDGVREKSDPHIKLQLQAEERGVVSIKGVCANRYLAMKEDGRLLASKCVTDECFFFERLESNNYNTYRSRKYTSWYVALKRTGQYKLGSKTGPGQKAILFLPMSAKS
Test [15] is described as follows: JC-1 mitochondrial potential readout, lung cancer cells – cell-based, A549, JC-1 fluorescence, basal, 24 h, 100 nL, profiling panel (AID 1138).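 Also: A549 lung adenocarcinoma cells under basal conditions with no added stimulus; test concentration not given here.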 Particulars: higher = more signal.
In a further test the test system is Lefty1. Description: Lefty1 protein binding to printed compounds – biochemical, small-molecule microarray, 635/667 nm fluorescence, primary screen (AID 1139). To be noted: fluorescence 635/667, higher = more signal.
For test [16], the system named is wheat germ agglutinin (Triticum aestivum), Alexa647-labelled. Description: Alexa647-WGA lectin binding to printed small molecules – biochemical, small-molecule microarray, 635/667 nm fluorescence, artefact control for SMM control-protein annotation, profiling panel (AID 1140).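 Also: score merges 667 nm feature emission with signal to noise over triplicate slides.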 Particulars: WGA-A647 binding, 635 nm fluorescence, higher = more signal.
For test [17], the target named is Luciferin 4-monooxygenase (Photinus pyralis) (UniProt P08659). The test is described as follows: inhibition of purified Photinus pyralis luciferase – biochemical, luminescence, purified enzyme, 2006 set, primary screen (AID 1141).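 Also: cell-free assay with purified firefly luciferase at 100 ng per well in PBS; test concentration not given here.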 Particulars: purified firefly luciferase, SteadyGlo luminescence, 30 min; higher = more signal, called active from +8 up or from −8 down.
Sequence of Luciferin 4-monooxygenase (Photinus pyralis) (P08659 whole entry, looked up): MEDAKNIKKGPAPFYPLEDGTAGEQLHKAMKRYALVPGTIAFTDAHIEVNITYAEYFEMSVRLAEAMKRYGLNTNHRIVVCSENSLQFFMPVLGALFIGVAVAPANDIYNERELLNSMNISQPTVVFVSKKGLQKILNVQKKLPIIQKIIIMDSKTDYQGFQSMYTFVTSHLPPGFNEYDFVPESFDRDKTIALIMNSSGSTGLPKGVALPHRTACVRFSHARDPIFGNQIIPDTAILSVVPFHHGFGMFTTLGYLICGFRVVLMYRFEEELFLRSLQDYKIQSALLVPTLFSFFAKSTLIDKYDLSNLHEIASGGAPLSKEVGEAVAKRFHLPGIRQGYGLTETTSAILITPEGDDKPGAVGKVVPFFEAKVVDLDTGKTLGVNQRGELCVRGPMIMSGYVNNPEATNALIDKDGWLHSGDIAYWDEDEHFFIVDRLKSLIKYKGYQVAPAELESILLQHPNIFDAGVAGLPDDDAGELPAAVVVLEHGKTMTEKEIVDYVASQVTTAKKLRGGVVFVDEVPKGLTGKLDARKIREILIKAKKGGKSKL

The source made the active and inactive calls.

Sequence of Albumin (Bos taurus) (P02769 whole entry, looked up): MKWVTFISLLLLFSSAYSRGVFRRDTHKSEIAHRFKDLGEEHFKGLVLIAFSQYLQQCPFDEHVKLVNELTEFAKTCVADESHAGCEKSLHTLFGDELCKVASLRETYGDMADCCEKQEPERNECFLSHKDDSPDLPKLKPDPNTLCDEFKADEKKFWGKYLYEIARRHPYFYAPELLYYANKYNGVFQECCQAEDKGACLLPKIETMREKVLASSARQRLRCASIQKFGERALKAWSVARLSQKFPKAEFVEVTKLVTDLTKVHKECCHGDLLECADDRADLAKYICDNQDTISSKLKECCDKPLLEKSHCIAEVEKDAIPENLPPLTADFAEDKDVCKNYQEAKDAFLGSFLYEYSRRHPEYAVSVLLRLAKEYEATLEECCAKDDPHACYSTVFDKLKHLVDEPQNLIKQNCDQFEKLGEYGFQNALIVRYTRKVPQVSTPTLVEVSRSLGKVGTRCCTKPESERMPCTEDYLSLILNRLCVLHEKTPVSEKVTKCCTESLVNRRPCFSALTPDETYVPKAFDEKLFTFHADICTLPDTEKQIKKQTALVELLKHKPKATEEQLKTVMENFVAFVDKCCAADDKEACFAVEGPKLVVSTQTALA
Sequence of Follistatin (Homo sapiens) (P19883 whole entry, looked up): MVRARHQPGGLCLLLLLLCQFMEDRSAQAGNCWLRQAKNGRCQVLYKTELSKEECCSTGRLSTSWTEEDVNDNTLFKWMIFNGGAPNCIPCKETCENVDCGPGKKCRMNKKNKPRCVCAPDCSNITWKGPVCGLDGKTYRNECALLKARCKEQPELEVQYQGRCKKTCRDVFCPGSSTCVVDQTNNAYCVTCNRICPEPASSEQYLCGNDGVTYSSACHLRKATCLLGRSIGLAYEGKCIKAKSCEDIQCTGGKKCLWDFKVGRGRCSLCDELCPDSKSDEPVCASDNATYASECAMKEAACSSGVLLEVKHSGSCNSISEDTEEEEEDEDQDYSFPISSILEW

Take `O=C1O[C@@H](c2ccccc2)[C@@H](c2ccccc2)N2[C@@H](c3ccccc3OCCO)[C@]3(C(=O)Nc4ccc(C#CC5=CCCCC5)cc43)[C@@H](C(=O)N3CCCCCCC3)[C@H]12`: the composite z-score in the test with Albumin (Bos taurus) is 0.407; in test [2], 2.16; in [3], 1.08; in test [4] it was 1.04; in test [5], 4.3; in test [6], 1.29. The composite z-score with Sam68 (KHDRBS1) was 1.31; in test [7], 1.68; in test [8], 1.09; in test [9] it was 1.53; in test [10] it was 1.32; in test [11], 3.35. The composite z-score in [12] was 0.487; in test [13], 1.48; in [14], 0.095; with Lefty1 it was 1.63; in [16], 1.64. Also, the composite Z-score in test [1] was 7.47 (inactive). Moreover, the z-score in test [15] was -0.489; in test [17], -1.16 (inactive).

On to `COCCCNC(=O)[C@]1(CCC(=O)OC(C)(C)C)N=C(c2ccc(OCCCO)cc2)O[C@@H]1c1ccccc1CN=[N+]=[N-]`, for which the composite z-score in the test with Albumin (Bos taurus) was 0.839; in test [2], 0.395; in test [3], -0.0411; in test [4] it was 0.78; in test [5], 2.03; in [6], 1.8. For the same compound, the composite z-score in the test with Sam68 (KHDRBS1) was 1.3; in [7] it was 0.0091; in [8], 1.12; in test [9], 1.3; in test [10], 1.26; in test [11], 0.383. For the same compound, the composite z-score in [12] is 0.197; in test [13], 1.28; in test [14] it was 1.09; with Lefty1, 0.19; in [16] it was 1.13. Also, the composite Z-score in test [1] was 0.0707 (inactive). Besides, the z-score was -0.627 in test [15] and -1.11 (inactive) in test [17].

With `CCOC(=O)C[C@H]1[C@H](OC(=O)c2ccc(C(=O)c3ccccc3)cc2)[C@@H](NC(=O)CC(C)C)c2cc(OCCCO)ccc2N1C(=O)c1ccc2ccccc2n1`, the composite z-score in the test with Albumin (Bos taurus) was 0.577; in [2] it was 0.206; in [3] it was -0.114; in [4] it was 0.232; in test [5], 1.21; in test [6], 0.323. Besides, the composite z-score in the test with Sam68 (KHDRBS1) came out at 1.29; in [7], 0.448; in test [8], 1.12; in test [9], 1.35; in [10], 1.21; in test [11], 0.0174. The composite z-score was found to be 0.989 in [12]; 1.15 in test [13]; 0.94 in test [14]; 1.36 in the test with Lefty1; 0.61 in [16]. The composite Z-score in test [1] was -0.86 (inactive). For the same compound, the z-score in [15] was 1.78; in test [17], 0.103 (inactive).

Regarding `COc1ccc(CCNC(=O)[C@@]2(C)c3ccccc3C(=O)N(C(C)C)[C@H]2c2ccc(CO)cc2)cc1`, the composite z-score was 0.252 with Albumin (Bos taurus); -0.0074 in test [2]; -0.151 in test [3]; 0.578 in test [4]; 0.216 in [5]; 0.591 in test [6]. The composite z-score in the test on Sam68 (KHDRBS1) was -0.38; in [7], 0.397; in test [8] it was 0.613; in test [9], 1.63; in test [10] it was 1.19; in [11] it was -0.0743. In addition, the composite z-score came to 0.0931 in test [12]; 0.674 in test [13]; 0.493 in test [14]; 0.826 with Lefty1; 0.544 in test [16]. For the same compound, the composite Z-score in test [1] was 0.768 (inactive). In addition, the z-score in test [15] is 0.537; in test [17], -1.19 (inactive).

Regarding `COC(=O)[C@@]1(Cc2ccc(F)cc2)[C@H]2c3cc(C(=O)N4CCCC4)n(Cc4ccc(S(C)(=O)=O)cc4)c3C[C@H]2CN1C(=O)c1ccccc1`, the composite z-score with Albumin (Bos taurus) turned out to be 1.08; in [2], 0.827; in test [3], 0.365; in test [4] it was 0.718; in [5], 3.34; in test [6], 1.21. Further, the composite z-score in the test with Sam68 (KHDRBS1) is 0.995; in test [7], -0.26; in test [8], 1.05; in test [9], 1.9; in test [10], 1.24; in [11], 0.566. For the same compound, the composite z-score was 0.773 in test [12]; 0.751 in test [13]; 0.264 in test [14]; -0.0071 in the test with Lefty1; 0.616 in test [16]. Further, the composite Z-score in test [1] is 1 (inactive). Besides, the values for the z-score in test [15] and in [17] were 0.427 and 1.18 (inactive), respectively.

Consider `C=C(C)[C@@H]1CC=C(C(O)C2C=CC3C(=O)N(C)C(=O)C3N2Nc2ccccc2)CC1` (stereo not given in full), for which the composite z-score with Albumin (Bos taurus) is 0.203; in test [2], 0.15; in test [3] it was -0.0617; in [4], 0.372; in test [5], 0.491; in test [6], 0.201. Also, the composite z-score in the test on Sam68 (KHDRBS1) was 0.838; in test [7], 1.38; in [8], 0.183; in [9] it was -0.243; in test [10], 1.17; in test [11], 0.427. Also, the composite z-score was found to be 0.262 in test [12]; 1.38 in test [13]; 1.12 in test [14]; 0.987 in the test with Lefty1; 1.18 in test [16]. Moreover, the composite Z-score in [1] was 0.0898 (inactive). Further, the results for the z-score in test [15] and in test [17] were 0.54 and 0.485 (inactive), respectively.

For the compound `CCOC(=O)C[C@H]1[C@H](OC(=O)c2ccc(-c3ccccc3)cc2)[C@@H](NC(=O)Cc2ccc(OC)cc2)c2cc(OCCCO)ccc2N1C(=O)c1ccccc1`, the composite z-score in the test with Albumin (Bos taurus) is 0.167; in [2] it was 0.15; in [3] it was -0.135; in test [4], -0.0516; in test [5] it was 0.614; in test [6], -0.105. The composite z-score is 0.264 in the test with Sam68 (KHDRBS1); -0.348 in test [7]; 0.0776 in test [8]; 0.0013 in test [9]; -0.483 in test [10]; 0.0865 in test [11]. Also, the composite z-score in [12] came to 0.44; in [13] it was 0.349; in test [14], 0.0164; in the test on Lefty1 it was 0.299; in test [16], 0.241. For the same compound, the composite Z-score in [1] is 0.0175 (inactive). For the same compound, the results for the z-score in test [15] and in test [17] were 0.188 and 0.785 (inactive), respectively.

On to `CCOC(=O)C[C@H]1[C@H](OC(=O)c2ccc(C(=O)c3ccccc3)cc2)[C@@H](NC(=O)c2ccccc2)c2cc(OCCCO)ccc2N1C(=O)c1ccc2ccccc2n1`, for which the composite z-score was 0.783 with Albumin (Bos taurus); 0.0561 in test [2]; -0.0187 in test [3]; 0.418 in test [4]; 1.53 in test [5]; 0.612 in test [6]. Further, the composite z-score in the test with Sam68 (KHDRBS1) was 1.33; in [7], -0.284; in test [8] it was 1.05; in test [9], 1.03; in test [10], 1.06; in [11], 0.281. Besides, the composite z-score was 0.788 in [12]; -0.0746 in test [13]; -0.268 in test [14]; 0.536 in the test on Lefty1; 0.324 in [16]. Further, the composite Z-score in [1] was -0.386 (inactive). The z-score is 0.586 in test [15] and -0.417 (inactive) in [17].

For the origin of these results see PubChem BioAssay.
